This is a sample that favours compounds with a hit; in the whole collection about 18% have one here.
CtBP-E1A blk = CtBP/E1A binding inhibition; AlphaScreen GST-E1A/His-CtBP binding, 1536-well; active compounds read low; activity change, % (no concentration beside the values); actives 0.49% (n = 340,000); AID 651724; in the data active = activity change below about -65%; inconclusive = mostly about -30% to -63%
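In 5 uL wells, 23 nL compound meets equimolar GST-E1A and His-CtBP (5X stock 125 nM each) for 2 h, 37 °C. Beads (5X, 50 ug/mL) then 1 h, 37 °C, dark.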
TDP1 block = TDP1 (human) enzyme inhibition. Potency, µM (doses to about 130 µM), without a hit: at the highest dose activity change, negative = inhibition, actives largely listed as inhibitors. actives 0.28% (n = 350,000). Q9NUW8. recombinant TDP1, AlphaScreen DNA substrate cleavage; also: potency is read from the fitted curve at half-maximal effect; nearly all actives have a fitted effect of over 40% in size
Target sequence (Q9NUW8 whole entry, looked up): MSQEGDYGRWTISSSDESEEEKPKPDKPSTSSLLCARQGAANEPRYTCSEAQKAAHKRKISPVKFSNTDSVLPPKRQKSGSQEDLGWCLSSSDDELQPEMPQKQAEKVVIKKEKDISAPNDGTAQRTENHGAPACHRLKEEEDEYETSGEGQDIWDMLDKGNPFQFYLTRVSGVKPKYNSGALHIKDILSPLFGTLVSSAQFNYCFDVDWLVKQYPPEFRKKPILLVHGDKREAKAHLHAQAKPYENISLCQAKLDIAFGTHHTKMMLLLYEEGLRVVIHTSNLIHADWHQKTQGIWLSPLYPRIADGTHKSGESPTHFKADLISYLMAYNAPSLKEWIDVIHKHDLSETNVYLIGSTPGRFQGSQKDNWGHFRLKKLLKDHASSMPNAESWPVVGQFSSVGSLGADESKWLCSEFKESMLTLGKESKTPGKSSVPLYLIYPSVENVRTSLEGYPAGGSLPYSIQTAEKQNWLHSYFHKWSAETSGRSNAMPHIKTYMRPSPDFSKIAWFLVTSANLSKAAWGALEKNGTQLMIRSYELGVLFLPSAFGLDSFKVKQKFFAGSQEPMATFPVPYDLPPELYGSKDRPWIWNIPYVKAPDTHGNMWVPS
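E. coli-derived human Tdp1, 1 nM final. Cpd preinc 15 min RT; substrate 15 nM final, 5 min RT; AS bead mix 10 ug/ml final, 10 min RT. Signal loss = tyrosine-FITC cleavage. No-enzyme wells = max signal.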
DT40 TDP1 CPT = DT40-hTDP1 cell growth loss with CPT. chicken DT40 Tdp1-/-;hTDP1 cells + 20 nM CPT, ATP luminescence, 48 h. Potency, µM (doses to about 46.2 µM), for the others: at the highest dose activity change, negative = growth inhibition, actives largely listed as inhibitors. AID 686979. actives 12% (n = 420,000); also: potency is read from the fitted curve at half-maximal effect; nearly all actives have a fitted effect of over 55% in size
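Cell growth measured by CellTiter-Glo luminescence after a minimum 48 h, 37 C compound exposure with 20 nM CPT in Tdp1-knockout DT40 cells stably expressing hTDP1, seeded 400/well; qHTS titration format.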
IL-1B inflam inh = blocks inflammasome-driven IL-1 beta release | THP-1 LPS/ATP IL-1B secretion, AlphaLISA, 16 h; active compounds read low | activity change, % at 57.5 µM | actives 4.7% (n = 360,000) | AID 743279; in the data active = activity change below about -50%; inconclusive = mostly about -30% to -49%
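Secreted IL-1B measured by AlphaLISA bead assay after 16 h compound exposure of THP-1 cells; compounds (final up to 57.5 uM) added 1 h before LPS (250 ng/mL) and ATP (1.25 mM) stimulation; lower signal means less secretion.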
Six1-Eya2 blk = blocks human Six1 binding to Eya2; Q15475+O00167; actives 0.56% (n = 360,000); activity change, % (no concentration beside the values); AID 651725; AlphaScreen GST-Six1/His-Eya2 binding, biochemical; active compounds read low; in the data active = activity change below about -65%; inconclusive = mostly about -30% to -63%
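AlphaScreen with GST-Six1 and His-Eya2 (5X mix: 250 nM and 500 nM), glutathione donor and nickel acceptor beads; buffer 50 mM Tris pH 8.0, 300 mM NaCl, 1 mM TCEP; 1 h at 37 C in the dark.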
TDP1 cell noCPT = qHTS for Inhibitors of human tyrosyl-DNA phosphodiesterase 1 (TDP1): qHTS in cells in absence of CPT. Potency, µM (doses to about 46.2 µM), for inactives: at the highest dose activity change, negative = growth inhibition, most hits filed as inhibitors. AID 686978, 2013. actives 15% (n = 420,000). DT40 Tdp1-/- hTDP1 cells, no CPT, ATP luminescence, 48 h; also: potency is read from the fitted curve at half-maximal effect; nearly all actives have a fitted effect of over 55% in size
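Growth of hTDP1-complemented DT40 Tdp1-knockout cells is measured by ATP luminescence after at least 48 hr compound exposure at 37 °C, with DMSO substituting for the 20 nM CPT used in the parallel screen.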
Numbers without * were called inactive; ? = inconclusive; . = no result shown; [ ] = remark or other dose. Unless noted, calls follow the shape of the dose curve; as a rule, active = well fitted curve in the direction sought with a large enough effect; inconclusive = small, poorly fitted or top-dose-only effect, or another doubt; inactive = no such curve, though single readings can be large; an effect the other way counts as inactive or inconclusive. % is scaled to controls: 0 for no effect and ±100 for the full control effect.

SMILES	CtBP-E1A blk	TDP1 block	DT40 TDP1 CPT	IL-1B inflam inh	Six1-Eya2 blk	TDP1 cell noCPT
Cc1ccc(CNC(=O)Nc2nnc([C@@H]3C[C@H](O)[C@@H](CO)O3)s2)cc1	4	.	-8%	-1	-15	-18%
O=C(Nc1ccc2c(c1)OCCO2)C(c1ccncc1)n1c(=O)c(-c2ccco2)nc2ccccc21 (centres undefined)	4	.	10µM*	-14	-18	?
CC(=O)c1cc(-c2ccccc2)n(CC(=O)Nc2cccc(C)c2)c1C	-2	2%	18µM*	-4	-2	15µM*
Cc1ccc(NC(=O)Cn2c(O)c(N=NC(N)=S)c3ccccc32)cc1	-1	.	?	6	7	?
C[C@H](NC(=O)Cc1ccccc1)C(=O)N1CCC2(CC1)NCCc1[nH]cnc12	-6	0%	-22%	12	0	1%
CC(=O)SCC[N+](C)(C)C	2	10%[56.1 µM]	4%	31	-6	?
Cc1cccc(C)c1Nc1c(-c2ccsc2)nc2ccccn12	.	12%	7.3µM*	.	.	5.8µM*
Cn1cncc1C#Cc1c(C=O)n(C)c2ccccc12	2	56µM*	?	30	4	-13%
CCOc1ccc(OCC)c(NC(=O)CN2CCN(c3cc(C)ccc3C)CC2)c1	-21	-8%	21µM*	-24	-19	23µM*
COc1ccc(CC2(CO)CCN(Cc3cnn(-c4ccc(F)cc4)c3)CC2)cc1	.	6%	-16%	22	-2	?
Cc1ccccc1Cn1nnc2c(=O)[nH]c(C3CCN(C(=O)c4ccccc4Cl)CC3)nc21	.	2%	16µM*	.	.	26µM*
Cc1onc(-c2ccccc2)c1C(=O)O/N=C(\N)c1ccc([N+](=O)[O-])o1	.	6%	16µM*	-5	-18	15µM*
Cc1ccc(C(=O)Nc2nnc(-c3ccco3)o2)cc1	-12	6%	23µM*	-4	-21	23µM*
Cc1cc(C)cc(NC(=O)CSc2c(C(C)C)cnc3c2c(=O)n(C)c(=O)n3C)c1	.	3%	?	.	.	?
COC(=O)[C@H]1[C@@H]2C[C@@H]3c4[nH]c5ccccc5c4CCN3C[C@H]2CC[C@H]1O	.	10%[56.1 µM]	5%	.	.	-24%
Cn1c(=O)cc(OCC(=O)NCCCN2CCN(c3cccc(Cl)c3)CC2)c2ccccc21	-20	5%	?	-18	-19	16µM*
CCN(CC)CCN1c2ccccc2Sc2ccc3ccccc3c21	4	0%	-17%	-74*	4	16µM*
CCC(C)/C(C)=N/NC(=O)c1ccc(CSc2nc3ccccc3s2)cc1 (centres undefined)	-5	6%	15µM*	75	3	23µM*
COc1ccc(N(CC(=O)N2CCN(c3cccc(C)c3C)CC2)S(=O)(=O)c2c(C)noc2C)cc1	-11	4%	21µM*	-28	-10	16µM*
O=C1C(=Cc2cccc(Cl)c2)Cc2ccccc21	6	.	?	14	5	?
CCC(Sc1nc2ccccc2c2nc(-c3ccccc3)nn12)C(=O)Nc1cccc(OC)c1 (centres undefined)	.	2%	?	.	.	18µM*
CN(CC(=O)Nc1ccc(Cl)c(C(F)(F)F)c1)C(=O)CCCc1nc2ccccc2c(=O)[nH]1	1	1%	12µM*	5	2	12µM*
Cc1cccc(C)c1NC(=O)CN1CCN(CCCC(c2ccc(F)cc2)c2ccc(F)cc2)CC1	3	15%[21 µM]	7.3µM*	-60*	1	5.8µM*
COc1ccc(S(=O)(=O)N(CC(=O)Nc2cccnc2)c2ccc(Cl)cc2)cc1	.	.	3%	.	.	-25%
C=Cn1cc[n+](CC(=O)c2ccc(OC)cc2)c1	-2	5%	?	28	4	21µM*

Source: PubChem BioAssay
